Laboratory results taken from PubChem BioAssay AID686978 (National Center for Advancing Translational Sciences (NCATS), 2013).
Among all 420,000 compounds or so, about 64,000 (15%) were called active. About 27% were inconclusive and are not listed. The call rests on the fitted dose curve; in most records, active means well fitted inhibition curve with a large enough effect; inconclusive means small, poorly fitted or top-dose-only effect; inactive means flat fitted curve, though single readings scatter. Not all results are given here. Entries that show only a call come without a potency.

Test: qHTS for Inhibitors of human tyrosyl-DNA phosphodiesterase 1 (TDP1): qHTS in cells in absence of CPT; further: nearly all actives have a fitted effect of over 55% in size
Conditions: DT40 Tdp1-/- hTDP1 cells, no CPT, ATP luminescence, 48 h; activity change, negative = growth inhibition: at 46.2 µM (top of the series)
Description: Human tyrosyl-DNA phosphodiesterase 1 (TDP1) is a novel repair gene, and we propose to use it as a new target for anticancer drug development. TDP1 is not an essential protein, but under treatment with topoisomerase I poison (camptothecin: CPT), TDP1 works as a critical factor for cell survival. To directly identify novel TDP1 inhibitors active in a cellular environment, we have knocked-out the Tdp1 gene in chicken DT40 cells (Tdp1-/-) and generated a complemented counterpart cells that contains a stable transfection of the human TDP1 gene (Tdp1-/-;hTDP1 cells). For the primary screen, Tdp1-/-;hTDP1 cells will be exposed to small molecules in the presence or absence of CPT, and their growth kinetics will be evaluated after 48 hours by measuring ATP activity. […] The hit compounds will then be evaluated in the presence or absence of CPT using Tdp1-/- cells. […] In tertiary assays, biochemical gel-based assays will be used to assess whether the hit compounds specifically target TDP1.
To this end, we have screened this cell line against the MLSMR in two primary screens. In one screen we add CPT and in the other we screen in the absence of CPT; this AID represents the screen where CPT was absent.
NIH Chemical Genomics Center [NCGC]
NIH Molecular Libraries Probe Centers Network [MLPCN]
Assay Submitter (PI): Yves Pommier, NCI
DT40-hTDP1 cells without 20 nM Camptothecin (add 20 microL of DMSO in 1 L of cell culture medium) were dispensed at 400 cells/5microL/well in tissue culture treated 1536-well white wall/solid bottom assay plates (Greiner Bio-One North America, NC, U.S.A.) using a Multidrop Combi 8 channel dispenser (Thermo Fisher, Waltham, MA, USA). 23 nL compounds and controls were transferred using the pin tool (Kalypsys, San Diego, CA, USA) to the assay plates. The assay plates were then incubated at 37 masculineC for a minimum 48 hr. Three microL of Cell Titer Glo solution was added to the plates and incubated at RT in dark for 30 min. Luminescence was read using ViewLux (Perkin Elmer) with 1 sec exposure slow speed, high gain and 2x binning.
Potency means the concentration at half of the fitted maximal effect.

Structure (SMILES)	Potency
Cc1cccc(-n2nc3c(c2NC(=O)c2cc4ccccc4o2)CS(=O)(=O)C3)c1	inactive
COc1ccc(C(CCNCc2ccccc2F)c2ccc(F)cc2)cc1 (centres undefined)	13 µM (active)
O=C(Nc1ccc(Cl)cc1)c1cc2nc(C3CC3)cc(C(F)(F)F)n2n1	inactive
Cc1cc(C)n(-c2nnc(C)n2NC(=O)c2cccc(Cl)c2)n1	inactive
O=C(Nc1cccn(Cc2c(Cl)cccc2Cl)c1=O)c1ccc(Cl)cc1	inactive
COC(=O)COc1ccc2oc(=O)cc(C)c2c1	inactive
CN(C(=O)CCNC(=O)Cn1ccc2ccccc2c1=O)c1ccc(Br)cc1	inactive
O=C1COc2ccc(C(=O)COC(=O)CCOc3ccccc3)cc2N1	inactive
Cc1ccc(NC(=O)CCNS(=O)(=O)c2ccc3c(c2)oc(=O)n3C)cc1C	inactive
CCOC(=O)/C=c1\s/c(=C\c2ccc(C#N)cc2)c(=O)n1CC(=O)Nc1cccc(C)c1C	5.17 µM (active)
CCOC(=O)CSc1nnc(CNC(=O)c2ccco2)n1-c1ccc(F)cc1	inactive
CC(C)CCN1NC2(CCC(C)CC2)NC1=S (centres undefined)	inactive
CCCOC(=O)c1[nH]c2c(c1C)C(=O)CC(c1cccs1)C2 (centres undefined)	0.58 µM (active)
Cc1nn(CCOc2ccccc2)c(=O)n1-c1ccccc1F	inactive
Cc1oc(-c2ccccc2Cl)[n+]([O-])c1C	23.1 µM (active)
CC(=O)Nc1ccc(N2C(=O)CCC2=O)cc1C	inactive
C/C(N)=C(/C#N)C(=O)COC(=O)C1=NN(c2ccccc2)C(=O)CC1	inactive
COc1ccc(CCNC(=O)CSc2nnc(-c3cccc(F)c3)o2)cc1OC	inactive
Cc1ccc(C(=O)NC(C)C(c2cccs2)N2CCOCC2)cc1C (centres undefined)	18.4 µM (active)
CC1Cc2ccccc2N1CC(=O)Nc1ccc2c(c1)OC(F)(F)O2 (centres undefined)	inactive
Cc1ccc(CNC(=O)Nc2nnc([C@H]3C[C@H](O)[C@@H](CO)O3)s2)cc1	inactive
CC(C)(C)OC(=O)N1CCC(C(=O)NNC(=O)c2ccc(Cl)cc2Cl)CC1	inactive
CCCc1ccc(C(=O)[C@@H]2[C@@H](C(C)=O)N3c4ccc(F)cc4C=C[C@@H]3[C@@]23C(=O)Nc2ccccc23)cc1	18.4 µM (active)
O=c1oc2ccccc2c(CNc2ccccc2)c1[N+](=O)[O-]	inactive
COc1ccc(-n2c(=O)c(C)nc3cnc(N4CCOCC4)nc32)cc1	inactive
NS(=O)(=O)c1ccc(NC(=O)COC(=O)c2ccc(Cl)nc2)cc1	inactive

Structure (SMILES)	Potency
Cc1c(NC(=O)CSCc2ccccc2)cccc1C(=O)O	inactive
COc1ccc2c(c1)CCCO[C@]21O[C@H](CCO)C[C@H](O)[C@H]1O	inactive
CCN(CC(=O)Nc1c(F)cccc1F)C(=O)c1ccc(-c2ccc(C(C)=O)cc2)o1	inactive
Cc1noc(C)c1S(=O)(=O)N(C)C[C@H]1Oc2ccc(NC(=O)C3CC3)cc2C(=O)N([C@H](C)CO)C[C@@H]1C	inactive
O=C(c1ccc2c(c1)C(=O)N(c1ccc(Cl)cc1)C2=O)N1CCN(c2ccccn2)CC1	inactive
Cc1ccc(C(=O)NN(CCC#N)C2=NS(=O)(=O)c3ccccc32)cc1	inactive
O=C(CCNC(=O)c1ccc(Br)cc1)Nc1cccc(S(=O)(=O)N2CCCCC2)c1	18.4 µM (active)
CCCOc1ccc(/C(O)=C2/C(=O)C(=O)N(CCN(C)C)C2c2ccc(OC)c(OC)c2)cc1 (centres undefined)	inactive
CC(=O)N1N=C(c2ccncc2)OC1(Cc1ccccc1)Cc1ccccc1	8.2 µM (active)
CC(C)n1c(=S)[nH]c2cc(C(F)(F)F)ccc21	16.4 µM (active)
CC1(C(=O)NS(=O)(=O)c2ccc(Cl)cc2)CCN1C(=O)CC1CCCC1 (centres undefined)	inactive
Cc1cc(NC(=O)COc2ccccc2C#N)no1	inactive
O=C(CCN1CCCCC1)Nc1ccc(F)c(F)c1	inactive
Cc1cc(C)nc(SCc2ccccc2C#N)n1	inactive
COc1ccc(Br)cc1/C=N/Nc1ccc(S(=O)(=O)Nc2ccccc2C(=O)O)cc1[N+](=O)[O-]	inactive
O=C(COC(=O)/C=C/c1ccc(Cl)cc1)NC1CCS(=O)(=O)C1 (centres undefined)	18.4 µM (active)
CCN(CC(=O)NCC(=O)Nc1cccc(C)c1C)Cc1ccccc1	inactive
COC(=O)/C=C/C(=O)NCc1ccco1	inactive
C=CCNC(=S)N/N=C/c1ccc(OCc2ccccc2)cc1	inactive
COc1ncnc2c1N=C1CC(C)(C)CC(N)=C1S2	inactive
O=S(=O)(/N=C(/Nc1ccccn1)c1ccccc1)c1ccc(Cl)cc1	inactive
O=C(CN1CCN(c2ncc(C(F)(F)F)cc2Cl)CC1)Nc1ccc2c(c1)OCO2	inactive
COC(=O)c1ccc(CSc2nncn2N)cc1	inactive
Cc1ccccc1NC(=O)CCOc1ccccc1	inactive
CCOC(=O)c1sc2nc(C)[nH]c(=O)c2c1C	inactive
Cc1ccc(/C=C/C(=O)OCC(=O)Nc2cccnc2Cl)cc1	inactive

Structure (SMILES)	Potency
Cc1c(Cl)cccc1NC(=O)NCc1ccc(C)n1C	inactive
Cc1ccc(S(=O)(=O)N2CCCCC2)cc1NC(=O)CCNC(=O)c1ccccc1Cl	inactive
COc1ccc(S(=O)(=O)NCC(c2ccc(C)cc2)N2CCN(C)CC2)cc1OC (centres undefined)	inactive
Nc1nnnn1/N=C/c1cccc(Br)c1	inactive
COc1ccccc1C(=O)N(C1=NC(C)CS1)c1ccc(Cl)cc1 (centres undefined)	inactive
Cc1ccc(S(=O)(=O)NC(=O)c2cccc(C)c2)cc1	inactive
N#Cc1ccsc1NC(=O)CN1CCN(S(=O)(=O)c2cc(Cl)ccc2Cl)CC1	20.6 µM (active)
Cc1ccc(NC(=O)c2cc3ccccc3o2)cc1	inactive
CC(C)COc1ccc(C(=O)OCC(=O)NCCC2=CCCCC2)cc1	inactive
CN1CC(=O)N=C1N	inactive
COc1ccccc1N1CCN(C(=O)CSc2ncnc3c2cnn3-c2ccc(C)c(C)c2)CC1	23.1 µM (active)
CC[C@@H](C)[C@H](NC(=O)CCc1c(C)c2cc3c4c(oc3c(C)c2oc1=O)CCCC4)C(=O)O	inactive
COC(=O)c1cc(C(=O)N(Cc2ccccc2)c2ccccn2)cc([N+](=O)[O-])c1	inactive
O=S(=O)(c1cc(Cl)ccc1Cl)N1CCN(Cc2ccco2)CC1	inactive
CC(=O)NCC(=O)N(Cc1ccco1)C1(C(=O)NC2CCCC2)CCCCC1	inactive
O=C(COC(=O)c1cccnc1Cl)NC12CC3CC(CC(C3)C1)C2	inactive
COc1cccc(-n2c(N)cc(=O)nc2SCC(=O)Nc2cc(C)on2)c1	inactive
NC(=O)[C@H]1CC2(CC(c3cccc(NC(=O)[C@H]4CCC(=O)N4)c3)=NO2)CN1C(=O)c1ccccc1C(=O)c1ccccc1 (some centres undefined)	inactive
NC(=O)Cn1c(=O)oc2ccccc21	inactive
Cc1cccc(N2CCN(C(=O)CCSCc3ccccc3F)CC2)c1C	20.6 µM (active)
Cc1ccc([N+](=O)[O-])cc1S(=O)(=O)N1CCCN(C)CC1	inactive
CSc1cccc(NC(=S)N(C(C)C)C(C)c2ccccn2)c1 (centres undefined)	8.2 µM (active)
CC1(OC(=O)CCc2ccccc2)C(=O)C=C2C=C(c3ccc(C#N)cc3)N(CCc3ccccn3)C=C2C1=O (centres undefined)	inactive
O=C(COC(=O)Cn1[nH]c(=O)c2ccccc2c1=O)Nc1ncc(Cl)cc1Cl	inactive
COC(=O)C1=C(Nc2ccc(OC)cc2)C=C(C)C(C(=O)OC)C1c1ccc(C)cc1 (centres undefined)	16.4 µM (active)
COc1cc(C=NNC(=O)c2cccnc2)ccc1OC(=O)c1ccccc1F	inactive

Structure (SMILES)	Potency
CCc1cccc2c3c([nH]c12)C(CC)(CC(=O)O)OCC3 (centres undefined)	inactive
CCc1c(O)nc(SCC(=O)N2CCCCC2)n(-c2ccccc2C)c1=O	inactive
CCN(CC)c1ccc(/C=C/c2c(C)cnc3ccc(C)cc23)cc1	20 µM (active)
CCOC(=O)N1CCN(C(=O)c2cn(C)c3ccc(S(=O)(=O)N4CCCC4)cc3c2=O)CC1	inactive
O=C(C(=O)N1CCN(c2ccccc2)CC1)c1ccc2c(c1)OCO2	inactive
Cc1ccc2[nH]c3c(=O)n(CC(=O)NCCc4ccc(Cl)cc4)ncc3c2c1	inactive
O=C(c1cc2ccccc2s1)N1CCN(c2ccccn2)CC1	inactive
CC1(C)C=Cc2c(ccc(C(=O)/C=C/c3ccccc3)c2O)O1	8.91 µM (active)
Cc1ccc2nc(-c3cccc(Br)c3)cc(C(=O)Nn3cnnc3)c2c1	inactive
CC(C)[C@H](CO)Nc1nc(Nc2cc(N)cc(Cl)c2)c2ncn(C(C)C)c2n1	2.99 µM (active)
Cc1ccc(NC(=O)CSc2nnc3[nH]c(=O)cc(C)n23)cc1Cl	inactive
CCOc1ccc(-c2nc(N)ncc2-c2ccccc2OC)c(O)c1	inactive
O=C(c1cc2ccccc2o1)N1CCN(c2cccc(C(F)(F)F)c2)CC1	inactive
O=Cc1cn(-c2ccccc2)nc1-c1ccccn1	inactive
COc1cccc(CNC(=O)CCC2CCCN(C(=O)c3ccc(F)c(Cl)c3)C2)c1 (centres undefined)	18.4 µM (active)
CC1(C)CC(=O)C=C(N2CCCC2)C1	inactive
COc1ccc(Br)cc1C1CC(=O)Nc2c1c(C)nn2-c1nc(C)cc(C)n1 (centres undefined)	18.4 µM (active)
CC(=O)N1CCN(S(=O)(=O)c2c(F)cc(F)c(Cl)c2F)CC1	inactive
Cc1ccc(-c2nc(-c3ccncc3)no2)c(C)c1	inactive
CC1(C)Cc2ccccc2-c2[nH]c(=S)[nH]c(=O)c21	inactive
CCC(=O)N1CCN=C1SCc1ccc(F)cc1	inactive
CCc1ccc(NC(=O)c2ccc(Cn3cc([N+](=O)[O-])cn3)cc2)cc1	inactive
O=C(/C=C/c1ccco1)Nc1cccc(-c2nc3ccccc3[nH]2)c1	23.1 µM (active)
O=C1COc2ccc(C(=O)COC(=O)c3cccnc3Cl)cc2N1	inactive
COc1ccc(Br)cc1S(=O)(=O)N1CCN=C1C	inactive
OC(COCc1ccco1)CN1CCN(c2ccccc2)CC1 (centres undefined)	inactive
